Source: PMC7862700, “An all-to-all approach to the identification of sequence-specific readers for epigenetic DNA modifications on cytosine”

Key:
Assay in all cases: DAPPL (digital affinity profiling via proximity ligation, sequencing); 10 mM Tris-HCl pH 7.5, 50 mM NaCl, 1 mM DTT, 4% glycerol, room temperature, 30 min; GST-TFs on glutathione beads, 16-mer random dsDNA library, 0.1% formaldehyde crosslink after washing; high values mean tight binding
FEV = molecular target: T1, FEV (Homo sapiens, UniProt Q99581 1-238); conditions: protein: recombinant; tags: N-terminal GST; dsDNA, one strand shown
T1 sequence: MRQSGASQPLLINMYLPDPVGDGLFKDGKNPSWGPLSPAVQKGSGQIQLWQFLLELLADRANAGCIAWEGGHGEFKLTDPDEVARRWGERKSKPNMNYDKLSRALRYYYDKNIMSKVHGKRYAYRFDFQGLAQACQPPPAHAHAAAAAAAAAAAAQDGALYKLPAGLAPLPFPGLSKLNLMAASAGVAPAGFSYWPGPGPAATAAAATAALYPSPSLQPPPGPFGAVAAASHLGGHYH
Method in brief: (§1)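 In yeast, human transcription factors were expressed with a GST fusion, then pulled down on glutathione beads and given DNA barcodes. Pooled with a tag-only sample, they were exposed to 200 nmole of a 16-mer random double-stranded DNA library (Tris/NaCl/DTT/glycerol buffer, room temperature, 30 min), washed, crosslinked with 0.1% formaldehyde, proximity-ligated using BsaI/T4 ligase for 1 h at 37 °C, PCR-amplified and read on an Illumina NextSeq500. Each hexamer's frequency of reads for a factor, divided by the matching frequency for the tag-only sample, gives the binding signal.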

ETV5 = ETV5 (Homo sapiens, UniProt P41161 1-510); conditions: protein: recombinant; tags: N-terminal GST; dsDNA, one strand shown
Sequence of ETV5 (P41161 whole entry): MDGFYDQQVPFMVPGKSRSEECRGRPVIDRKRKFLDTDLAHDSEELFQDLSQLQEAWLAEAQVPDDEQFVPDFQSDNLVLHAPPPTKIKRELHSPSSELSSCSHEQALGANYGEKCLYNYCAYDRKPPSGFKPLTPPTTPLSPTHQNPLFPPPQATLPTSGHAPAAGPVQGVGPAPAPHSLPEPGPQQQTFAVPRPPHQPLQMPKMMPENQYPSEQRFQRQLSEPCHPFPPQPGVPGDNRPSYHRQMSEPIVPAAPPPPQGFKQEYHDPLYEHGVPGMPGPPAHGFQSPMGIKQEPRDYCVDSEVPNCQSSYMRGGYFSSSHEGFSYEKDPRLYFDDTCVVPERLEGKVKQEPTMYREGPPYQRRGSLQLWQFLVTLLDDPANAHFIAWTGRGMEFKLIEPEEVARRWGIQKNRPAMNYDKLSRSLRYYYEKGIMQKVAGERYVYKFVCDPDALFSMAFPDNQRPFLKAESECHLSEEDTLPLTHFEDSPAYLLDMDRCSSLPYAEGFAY
Method in brief: as §1

HSF1 = HSF1 (Homo sapiens, UniProt Q00613 1-529); conditions: protein: recombinant; tags: N-terminal GST; chain copies: 3; dsDNA, one strand shown
Sequence of HSF1 (Q00613 whole entry): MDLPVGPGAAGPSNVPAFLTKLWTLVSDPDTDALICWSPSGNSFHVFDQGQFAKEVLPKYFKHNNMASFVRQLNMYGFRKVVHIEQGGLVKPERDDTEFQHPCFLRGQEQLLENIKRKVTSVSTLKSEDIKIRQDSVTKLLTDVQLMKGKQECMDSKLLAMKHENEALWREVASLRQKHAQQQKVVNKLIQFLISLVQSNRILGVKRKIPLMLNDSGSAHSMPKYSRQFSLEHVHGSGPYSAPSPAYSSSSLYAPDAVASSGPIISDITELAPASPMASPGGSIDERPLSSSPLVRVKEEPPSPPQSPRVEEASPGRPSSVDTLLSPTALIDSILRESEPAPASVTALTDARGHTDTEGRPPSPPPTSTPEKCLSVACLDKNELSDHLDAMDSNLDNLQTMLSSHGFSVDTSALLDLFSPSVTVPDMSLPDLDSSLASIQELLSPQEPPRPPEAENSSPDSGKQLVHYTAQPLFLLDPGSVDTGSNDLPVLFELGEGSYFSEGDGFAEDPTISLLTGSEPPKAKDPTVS
Method in brief: as §1

SPIC = molecular target: T2, SPIC (Homo sapiens, UniProt Q8N5J4 1-248); conditions: protein: recombinant; tags: N-terminal GST; dsDNA, one strand shown
T2 sequence: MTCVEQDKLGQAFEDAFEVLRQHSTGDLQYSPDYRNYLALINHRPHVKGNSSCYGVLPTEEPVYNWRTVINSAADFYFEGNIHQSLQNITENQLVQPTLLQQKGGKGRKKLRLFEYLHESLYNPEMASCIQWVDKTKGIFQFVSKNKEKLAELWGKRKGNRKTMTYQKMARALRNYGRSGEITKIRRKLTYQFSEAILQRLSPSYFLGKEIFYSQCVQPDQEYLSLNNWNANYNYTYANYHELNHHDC
Method in brief: as §1

ELF4 = ELF4 (Homo sapiens, UniProt Q99607 1-663); conditions: protein: recombinant; tags: N-terminal GST; dsDNA, one strand shown
Sequence of ELF4 (Q99607 whole entry): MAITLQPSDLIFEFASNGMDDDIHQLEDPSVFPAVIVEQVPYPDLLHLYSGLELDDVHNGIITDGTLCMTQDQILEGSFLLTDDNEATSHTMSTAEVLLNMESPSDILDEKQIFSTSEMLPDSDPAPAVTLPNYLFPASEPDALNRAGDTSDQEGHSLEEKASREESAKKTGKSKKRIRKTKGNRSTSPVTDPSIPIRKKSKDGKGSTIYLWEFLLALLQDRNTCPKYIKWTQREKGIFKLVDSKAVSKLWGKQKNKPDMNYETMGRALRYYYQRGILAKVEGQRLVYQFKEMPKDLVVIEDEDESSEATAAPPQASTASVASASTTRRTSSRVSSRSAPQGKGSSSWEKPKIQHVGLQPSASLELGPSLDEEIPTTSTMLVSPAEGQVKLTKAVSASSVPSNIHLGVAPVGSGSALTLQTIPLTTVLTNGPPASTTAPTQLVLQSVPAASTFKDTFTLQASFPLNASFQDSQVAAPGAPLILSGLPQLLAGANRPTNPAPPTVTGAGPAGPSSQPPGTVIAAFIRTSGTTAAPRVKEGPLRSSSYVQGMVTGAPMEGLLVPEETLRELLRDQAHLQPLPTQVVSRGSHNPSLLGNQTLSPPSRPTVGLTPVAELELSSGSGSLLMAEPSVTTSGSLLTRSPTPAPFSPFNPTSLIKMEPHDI
Method in brief: as §1

ELK4 = molecular target: T3, ELK4 (Homo sapiens, UniProt P28324-2 1-405); conditions: protein: recombinant; tags: N-terminal GST; dsDNA, one strand shown
T3 sequence: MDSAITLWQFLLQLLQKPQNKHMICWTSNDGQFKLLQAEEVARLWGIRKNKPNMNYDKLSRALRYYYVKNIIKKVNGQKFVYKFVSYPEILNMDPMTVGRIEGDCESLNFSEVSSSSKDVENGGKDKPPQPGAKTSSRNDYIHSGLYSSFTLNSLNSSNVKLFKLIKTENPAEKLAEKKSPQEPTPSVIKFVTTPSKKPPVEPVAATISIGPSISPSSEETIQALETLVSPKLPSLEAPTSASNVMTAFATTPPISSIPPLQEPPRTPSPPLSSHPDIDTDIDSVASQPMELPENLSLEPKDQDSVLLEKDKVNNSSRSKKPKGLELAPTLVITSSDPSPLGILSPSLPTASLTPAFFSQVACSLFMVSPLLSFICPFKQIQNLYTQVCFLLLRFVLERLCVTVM
Method in brief: as §1

ETV2 = molecular target: T4, ETV2 (Homo sapiens, UniProt O00321 1-342); conditions: protein: recombinant; tags: N-terminal GST; dsDNA, one strand shown
T4 sequence: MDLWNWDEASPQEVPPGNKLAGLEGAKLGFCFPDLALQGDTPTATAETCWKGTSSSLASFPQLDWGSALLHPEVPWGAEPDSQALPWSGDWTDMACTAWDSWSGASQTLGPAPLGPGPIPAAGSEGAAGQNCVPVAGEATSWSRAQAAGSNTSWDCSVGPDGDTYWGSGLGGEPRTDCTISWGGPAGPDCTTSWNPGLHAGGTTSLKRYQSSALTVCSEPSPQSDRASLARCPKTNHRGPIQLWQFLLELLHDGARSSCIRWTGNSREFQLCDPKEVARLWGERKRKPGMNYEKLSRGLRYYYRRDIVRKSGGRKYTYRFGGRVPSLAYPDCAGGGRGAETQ
Method in brief: as §1

ELF3 = molecular target: T5, ELF3 (Homo sapiens, UniProt P78545 1-371); conditions: protein: recombinant; tags: N-terminal GST; dsDNA, one strand shown
T5 sequence: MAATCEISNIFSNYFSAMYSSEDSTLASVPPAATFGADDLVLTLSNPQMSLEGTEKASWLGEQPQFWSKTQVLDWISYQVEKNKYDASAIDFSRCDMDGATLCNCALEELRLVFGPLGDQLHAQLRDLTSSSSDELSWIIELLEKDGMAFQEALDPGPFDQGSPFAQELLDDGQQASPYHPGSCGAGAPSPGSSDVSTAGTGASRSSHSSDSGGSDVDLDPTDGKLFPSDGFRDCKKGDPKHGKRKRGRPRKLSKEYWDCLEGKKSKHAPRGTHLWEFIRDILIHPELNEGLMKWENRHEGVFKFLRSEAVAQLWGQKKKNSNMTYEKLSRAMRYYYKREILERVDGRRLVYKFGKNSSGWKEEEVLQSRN
Method in brief: as §1

CRX = CRX (Homo sapiens, UniProt O43186 1-299); conditions: protein: recombinant; tags: N-terminal GST; dsDNA, one strand shown
Sequence of CRX (O43186 whole entry): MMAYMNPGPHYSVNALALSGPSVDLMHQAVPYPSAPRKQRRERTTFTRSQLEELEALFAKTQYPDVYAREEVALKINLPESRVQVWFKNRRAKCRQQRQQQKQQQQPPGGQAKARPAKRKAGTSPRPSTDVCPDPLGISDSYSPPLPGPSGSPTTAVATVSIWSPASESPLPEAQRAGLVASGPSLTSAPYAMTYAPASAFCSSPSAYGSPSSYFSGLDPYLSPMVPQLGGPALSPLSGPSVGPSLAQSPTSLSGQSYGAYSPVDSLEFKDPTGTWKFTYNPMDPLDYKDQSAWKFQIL
Method in brief: as §1

Sequence: ATTAAG
- binding signal (FEV): 1.02 fold enrichment (6-mer frequency, TF over GST control)
- binding signal (ETV5): 1.01 fold enrichment (6-mer frequency, TF over GST control)
- binding signal (HSF1): 2 fold enrichment (6-mer frequency, TF over GST control)
- binding signal (SPIC): 1.04 fold enrichment (6-mer frequency, TF over GST control)
- binding signal (ELF4): 1.06 fold enrichment (6-mer frequency, TF over GST control)
- binding signal (ELK4): 1.04 fold enrichment (6-mer frequency, TF over GST control)
- binding signal (ETV2): 1.03 fold enrichment (6-mer frequency, TF over GST control)
- binding signal (ELF3): 1.14 fold enrichment (6-mer frequency, TF over GST control)
- binding signal (CRX): 3.35 fold enrichment (6-mer frequency, TF over GST control)
